{
  "source": "PubChem BioAssay (NCI)",
  "note": "The panel holds about 83,000 compounds, 20% with a hit somewhere; the sample as a whole holds those more often.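 Method: cells in 96-well plates; compound added at one concentration; 48 h incubation; percent growth measured; values under 10 scored active.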 A number with no mark means an inactive call. Activity calls are given as the source filed them.",
  "data": [
    {"system": "OVCAR-8 ovarian", "assay": "NCI-60 one-dose screen, 48 h (100 = growth as untreated, 0 = no growth, -100 = all killed)", "details": "10 µM unless noted", "procedure": "Growth inhibition of the OVCAR-8 human tumor cell line is measured as a screen for anti-cancer activity. Cells are grown in 96 well plates and exposed to the test compound for 48 hours. Compounds are tested at a single concentration, which is 10^-5 M for most compounds. The reported endpoint is percent growth (GI% or GIPRCNT), where numbers from 0 - 100% represent growth inhibition, and numbers from -100% - 0 represent cell death. For example, a value of 40 represents 60% growth inhibition. A value of 0 means no net growth occurred over the course of the experiment. A value of -40 indicates 40% of cells at the beginning of the experiment died by the end of the experiment. A value of -100 means all cells are dead at the end of the experiment.\nNCI-60 Human Tumor Cell Lines Screen was performed using the standard one-dose NCI protocol, which is described in more detail at https://dtp.cancer.gov/discovery_development/nci-60/default.htm.\nCompounds with GIPRCNT values below 10 were considered active. Activity score was based on GIPRCNT using the following formula: […]\nScore is 0 for GIPRCNT values of 100 or above, 50 for GIPRCNT values of 0, and 100 for GIPRCNT values of -100.", "values": [
      {"smiles": "Cc1cccc2c1S/C(=C/c1ccc([N+](=O)[O-])cc1)C2=O", "growth": "105%"},
      {"smiles": "Cc1ccc(-c2nc3c(c(-c4ccccc4)nn3-c3ccccc3)c(-c3ccc(O)cc3)c2C#N)cc1", "growth": "69%"},
      {"smiles": "N#Cc1c(-c2ccc(Cl)cc2)nc2c(c(-c3ccccc3)nn2-c2ccccc2)c1-c1ccc(O)cc1", "growth": "49.9%"},
      {"smiles": "COc1nc2ccc(C)cc2cc1-c1nc2c(cnn2-c2ccccc2)c(=O)[nH]1", "growth": "94%"},
      {"smiles": "CNc1nc2c(s1)C(c1cccc(F)c1)CC(=O)N2", "note": "(stereo not given)", "growth": "102%"},
      {"smiles": "Cc1cccc2c3c(sc12)C(c1ccc(F)cc1)C(C#N)=C(N)O3", "note": "(stereo not given)", "growth": "18.9%"},
      {"smiles": "CN(C)CCS(=O)(=O)Nc1cc(-c2ccc3ncc(C#N)c(Nc4ccc(F)c(Cl)c4)c3c2)cnc1Cl", "growth": "-10.8% (active)"},
      {"smiles": "CC1=C(C)C(=O)C(Nc2cccc(C(=O)OC(C)(C)C)c2)=C(Br)C1=O", "growth": "92.4%"},
      {"smiles": "CCN1C(=O)N(CC)C2Nn3c(s/c(=C4\\C(=O)Nc5ccccc54)c3=O)=NC21", "note": "(stereo not given)", "growth": "43.6%"},
      {"smiles": "Cn1cc(-c2cc3ncnc(Nc4ccc(CC(=O)Nc5cc(C(C)(C)C)on5)cc4)c3s2)cn1", "growth": "40.7%"},
      {"smiles": "COc1ccc2[nH]c(-c3ccccc3)c(/C=C(\\C#N)S(=O)(=O)c3ccccc3)c2c1", "growth": "60.7%"},
      {"smiles": "CN(C(=O)NCc1cccc(F)c1Cl)[C@H](COC(=O)Nc1cc2ccccc2cn1)CC(O)CO", "note": "(stereo not given in full)", "growth": "88.1%"},
      {"smiles": "COc1ccc(C(=S)N2CCN(c3cccc(C)c3)CC2)cc1OC", "growth": "76.6%"},
      {"smiles": "COc1cc(C(=O)/C=C/c2ccc(OCCCCCC[P+](c3ccccc3)(c3ccccc3)c3ccccc3)cc2)cc(OC)c1OC", "growth": "-45.5% (active)"},
      {"smiles": "CN(C)CC#Cc1ccc2ncc(C#N)c(Nc3ccc(F)c(Cl)c3)c2c1", "growth": "45.2%"},
      {"smiles": "Brc1c[n+](Cc2ccc3ccccc3c2)cn1Cc1ccc2ccccc2c1", "growth": "8.2% (active)"},
      {"smiles": "CC(=O)O.CN1[CH-]N(Cc2ccc(C#N)cc2)c2ccccc21.[Ag+]", "growth": "101%"},
      {"smiles": "N#CC1=C(N)Oc2c(sc3c(Br)cccc23)C1c1ccc(Br)cc1", "note": "(stereo not given)", "growth": "36.1%"},
      {"smiles": "CNC(C)[C@H]1CCC2C3CCC4C[C@@H](N(C)C(=O)c5ccccc5)CC[C@]4(C)C3CC[C@@]21C", "note": "(stereo not given in full)", "growth": "47.5%"},
      {"smiles": "O=C(CSc1nc2ccccc2[nH]1)Nc1cccc(Cl)c1", "growth": "106%"},
      {"smiles": "CC(=O)N1CCN(c2ccc(OCC3CO[C@](Cn4ccnc4)(c4ccc(Cl)cc4Cl)O3)cc2)CC1", "note": "(stereo not given in full)", "growth": "83.9%"},
      {"smiles": "O=C(Nc1ccc(I)cc1F)c1cc(I)ccc1O", "growth": "12.7%"},
      {"smiles": "CC(=O)OC[C@H]1OC(Sc2sc(C(=O)c3ccc(C)cc3)c(N)c2-c2nc3ccccc3s2)[C@H](OC(C)=O)[C@@H](OC(C)=O)[C@@H]1OC(C)=O", "note": "(stereo not given in full)", "growth": "58.7%"},
      {"smiles": "C#C[C@]1(O)CC[C@H]2[C@@H]3CC=C4c5sc(Nc6ccccc6)nc5CC[C@]4(C)[C@H]3CC[C@@]21C", "growth": "33.8%"},
      {"smiles": "CS(=O)(=O)N(c1cc(-c2ccc3ncnc(Nc4ccc(F)c(Cl)c4)c3c2)cnc1Cl)S(C)(=O)=O", "growth": "66.1%"},
      {"smiles": "Cc1cc(=O)oc2cc(OC(=O)CN3CCN(C)CC3)ccc12", "growth": "103%"},
      {"smiles": "N#Cc1ccc(NC(=O)c2sc3nc4c(cc3c2N)C(=O)CCC4)cc1", "growth": "105%"},
      {"smiles": "C=CCNc1ccc2c3c(cccc13)C(=O)N(N1C(=O)c3cccc4cccc(c34)C1=O)C2=O", "growth": "100%"},
      {"smiles": "CCc1cccc2c1S/C(=C/c1ccc(OC)cc1)C2=O", "growth": "55.9%"},
      {"smiles": "O=C(/C=C/c1sc(Cl)nc1Cl)c1ccc(F)cc1", "growth": "83.7%"},
      {"smiles": "CCN(CC)Cc1cc(Nc2c3ccc(Cl)cc3nc3ccc(OC)cc23)ccc1O", "growth": "37.5%"},
      {"smiles": "COC(=O)[C@H](C)NC(=O)NC(=O)NC(=O)CI", "growth": "97%"},
      {"smiles": "CCOc1ccc2nc(SCc3nc4n(n3)S(=O)(=O)c3ccccc3N4C)sc2c1", "growth": "27.7%"},
      {"smiles": "CCc1cccc2c3c(sc12)C(c1ccc(Cl)cc1)C(C#N)=C(N)O3", "note": "(stereo not given)", "growth": "29.4%"},
      {"smiles": "Cc1nc2ccccc2c(/C=C/c2ccc(Cl)cc2)c1C(=O)/C=C/c1ccc(C(F)(F)F)cc1", "growth": "2.79% (active)"},
      {"smiles": "NS(=O)(=O)c1ccc(-n2nc(C(=O)N/N=C\\c3ccc(F)cc3)cc2-c2ccc(Br)cc2)cc1", "growth": "94.5%"},
      {"smiles": "O=c1c2cc(F)ccc2sc2c(NCCCNCCO)nc3ccc(F)cc3c12", "growth": "58.5%"},
      {"smiles": "O=C(Nc1ccc(Cl)cc1F)c1cc(Cl)ccc1O", "growth": "8.56% (active)"},
      {"smiles": "NCCOc1ncccc1/C=C1\\C2C=CC=CC2C2C=CC(F)=CC12", "note": "(stereo not given)", "growth": "25.7%"},
      {"smiles": "COc1cc(C2CC(c3ccc(SC)cc3)=NN2C(C)=O)cc(OC)c1OC", "note": "(stereo not given)", "growth": "80.3%"}
    ]}
  ]
}
